Assay outcomes from PubChem.
HCV inhibitor – blocks hepatitis C virus | Huh7.5.1 HCVcc-Cre infection, luciferase reporter, 44 h | Potency, µM (doses to about 41.8 µM), for inactives: top-dose activity change, negative = inhibition, usual class: inhibitors | 3.4% of 340,000 active | AID 651820; further: on the % scale 0 is the no-effect control and ±100 the full control effect
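A cell-based infection assay in which seeded cells (1,000 per well) receive test compound after 4 h, are inoculated with HCVcc-Cre at approximately 0.5 moi, and are incubated 44 h before luminescence detection.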
VACV Venus inh – inhibitors of vaccinia virus (Venus reporter) | 0.46% of 330,000 active | Vaccinia virus Venus reporter expression, fluorescence | AID 720580 | Potency, µM (highest dose often 36.5 µM), without a hit: at the highest dose activity change, negative = inhibition, most hits filed as inhibitors; calls by dose curve; tested in A549 cells; further: on the % scale 0 is the no-effect control and ±100 the full control effect; nearly all actives have a fitted effect of over 30% in size
VACV mCherry inh – inhibitors of vaccinia virus infection (mCherry reporter signal). Potency, µM (doses to about 36.5 µM), for the others: at the highest dose activity change, negative = inhibition, usual class: inhibitors. Vaccinia virus mCherry reporter infection, fluorescence. 0.63% of 310,000 active; calls by dose curve; tested in A549 cells; further: on the % scale 0 is the no-effect control and ±100 the full control effect; nearly all actives have a fitted effect of over 35% in size
NS1 inh – influenza NS1 inhibition; 0.4% of 270,000 active; Potency, µM (titrated, usually from 46.1 µM), for inactives: at the highest dose activity, positive = more growth; AID 2326; calls by dose curve; further: actives are rising curves; nearly all actives have a fitted effect of over 50% in size
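A cell-based growth assay was used: compounds that relieve NS1-induced slow growth of budding yeast raise OD600. Assay medium was yeast nitrogen base with ammonium sulphate and -URA supplement, pH 6.0, with 2% galactose.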
Pf growth 96h – P. falciparum growth inhibition at 96 hours; P. falciparum luciferase reporter growth, 96 h; Potency, µM (titrated, usually from 28.7 µM), for inactives: at the highest dose activity change, negative = inhibition, hits mostly inhibitors; 6.9% of 320,000 active; AID 504834; further: on the % scale 0 is the no-effect control and ±100 the full control effect
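Readout is luminescence from an integrated firefly luciferase in P. falciparum. Red cells, 2% hematocrit and 0.05% parasitemia final, were cultured with compound through two parasite generations (96 hours) at 37 C, 5% CO2.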
Pf growth 48h – inhibits P. falciparum growth in the first generation, 48 h. P. falciparum luciferase growth in erythrocytes, 48 h. Potency, µM (doses to about 28.7 µM), for inactives: at the top dose activity change, negative = inhibition, most hits filed as inhibitors. 5.9% of 310,000 active. AID 504832; further: on the % scale 0 is the no-effect control and ±100 the full control effect
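A one-generation exposure of luciferase-tagged malaria parasites in RPMI 1640/Albumax erythrocyte culture, 37 C and 5% CO2. Inhibition is inferred from decreased luminescence after adding detection reagent.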
An asterisk follows results filed as active; i = inactive; ? = inconclusive; . = no result shown; ! = a repeat was not active; [ ] = dose if it differs, or a comment. Hits are enriched below; roughly 11% of the tested compounds scored in any of these assays. Unless noted, the call rests on the fitted dose curve; in most records, active means well fitted inhibition curve with a large enough effect; inconclusive means small, poorly fitted or top-dose-only effect, or another doubt; inactive means no such curve, though single readings can be large or run the other way. Potency means the concentration at half of the fitted maximal effect.

SMILES	HCV inhibitor	VACV Venus inh	VACV mCherry inh	NS1 inh	Pf growth 96h	Pf growth 48h
O=C1CS/C(=N\N=C\c2ccco2)N1c1ccccc1	-10%	0%	?	10%	5%	28%
Cc1nc2ccc(NC(=O)C3CCN(S(=O)(=O)c4cccs4)CC3)cc2s1	?	.	.	-3%	9.3µM*	?
C=CCn1c(-c2cc(Cl)ccc2OC)n[nH]c1=S	5%	-5%	.	7%	.	.
COCCNC(=O)C(=O)Nc1cc2c3c(c1)C(C)C(=O)N3CCC2 (configuration not stated)	14%	.	.	5%	104%	34%
CCOc1ccccc1NC(=O)COC(=O)c1ccc(S(=O)(=O)N2CCCC2)cc1	16%	-4%	-8%	.	?	28%
O=C1C2C(C(=O)N1/N=C/c1cc(Br)cc([N+](=O)[O-])c1O)C1C=CC2C12CC2 (configuration not stated)	20%	-18%	.	-21%	12µM*	?
O=C(Nc1ccc(F)cc1)C(c1ccccc1)N1CCN(S(=O)(=O)c2ccc3ccccc3c2)CC1 (configuration not stated)	-4%	-24%	i	?	0%	13µM*
Cc1cccc(NC(=O)c2cc(-c3cc(C)ccc3O)n[nH]2)c1	9%	-19%	-13%	3%	?	?
COCCn1c(CN(C)Cc2ccccc2)nc2c1c(=O)n(C)c(=O)n2C	?	-14%	i	-7%	5.9µM*	.
COc1ccc(/C=c2\s/c(=C\C(=O)C(C)(C)C)[nH]c2=O)cc1O	?	.	.	-4%	4.1µM*	?
CC(NC(=O)NC(=O)c1cccc(Cl)c1)c1ccccc1 (configuration not stated)	?	.	.	9%	2%	?
COc1ccccc1N1CCN(C(=O)c2ccc3c(Cl)c4c(nc3c2)CCCC4)CC1	5%[8.37 µM]	?	-11%	-33%	12µM*	-3%
Clc1ccc(/C=N/Nc2ncnc3nc[nH]c23)cc1	4%	-13%	i	-6%	12µM*	?
CC(=O)Oc1ccc(-c2csc(Nc3ccc(S(N)(=O)=O)cc3)n2)cc1	?	2%	-25%	3%	12%	-7%
COc1ccc(NS(=O)(=O)c2cccc(C(=O)NN=Cc3ccc(O)c(OC)c3)c2)cc1	5%	1%	-10%	.	.	.
CC(=O)NC(CCS(C)(=O)=O)C(=O)Nc1ccc2c(c1)OCCO2 (configuration not stated)	-4%	-6%	i	-1%	?	27%
Cc1ccc(NS(=O)(=O)c2cc(C(=O)NCCCN(C)C)ccc2Cl)cc1Cl	?	-5%	i	.	?	6.6µM*
COc1ccccc1C1CN=NC12CCCc1ccccc1C2=O (configuration not stated)	-24%	-17%	-26%	2%	17µM*	9.3µM*
COc1ccc(NC(=O)CN(C)C(=O)c2ccc(OCc3ccccc3)c(OC)c2)cc1	-28%	-8%	i	.	?	9%
COC(=O)c1cc(S(=O)(=O)N2CCN(c3ccccc3)CC2)c[nH]1	1%	-12%	-8%	-10%	?	7%
Cc1cccc(OCCCC(=O)Nc2ccc(S(=O)(=O)Nc3nccs3)cc2)c1C	1%	-6%	-19%	18%	3.7µM*	3%
O=C(C[n+]1cccc(I)c1)c1ccc(F)cc1	.	-13%	-7%	.	.	.
CCCC1(CCC)C(=O)NC(=Nc2ccc(C)cc2)NC1=O	.	.	.	.	237%	-12%
Cc1ccc2[nH]c3c(Cl)ncnc3c2c1	-6%	-11%[7.34 µM]	-1%[7.34 µM]	-50%	-5%	-24%
CCC(C)Sc1ccc([C@H]2N[C@@](CC(C)C)(C(=O)OC)[C@H]3C(=O)N(C)C(=O)[C@@H]23)cc1 (some centres not stated)	-5%	-12%	-27%	.	?	?
SMILES	HCV inhibitor	VACV Venus inh	VACV mCherry inh	NS1 inh	Pf growth 96h	Pf growth 48h
CC1=C(O)C(=O)C=C2C1=CC=C1C2(C)CCC2(C)C3CC(C)(C(=O)O)CCC3(C)CCC12C (configuration not stated)	?	10µM*	22µM*	.	.	.
COc1ccc(C(=O)N2CCNC(=O)C2CC(=O)Nc2ccc(C)c(C)c2)cc1 (configuration not stated)	18%	-13%	-18%	5%	9.3µM*	11%
CC(c1nc2ccccc2c(=O)[nH]1)N(C)c1ccc2ccccc2c1 (configuration not stated)	3%	-4%	-16%	20%	15µM*	6.6µM*
CCSc1ccccc1C(=O)n1nnc2ccccc21	?	.	.	-102%	.	-11%
OCc1nc2ccccc2n1Cc1ccc(Cl)cc1	-7%	-10%	i	1%	-18%	36%
O=C(N/N=C/c1ccco1)c1cc(-c2ccccc2)nc2ccccc12	4%	-20%	?	-3%	?	-6%
COc1ccc(Cl)cc1NC(=O)c1cc(-c2ccccc2O)n[nH]1	?	-28%	?	?	10µM*	10µM*
CCNc1nc(NCC)nc(OCCOC(C)=O)n1	-5%	-21%	-5%[1.46 µM]	12%	4.1µM*	-6%
C=C1CC(C)OC(c2ccccc2OCC(O)CN2CCCCC2)C1 (configuration not stated)	-20%	.	.	4%	18%	15µM*
CCN(CCNC(=O)C1CCN(Cc2nc(-c3ccc(Cl)cc3)oc2C)CC1)c1ccccc1	-43%	?	13µM*	-5%	46%	?
C=CCN(CC=C)C(=O)C1CCN(S(=O)(=O)c2ccc(N3CCCC3=O)cc2)CC1	-12%	.	.	-8%	7.4µM*	-19%
C=CCNC(=O)c1cc2c(=O)n3cccc(C)c3nc2s1	16%	-18%	-16%	2%	17%	22%
CCCc1nnc(SCc2ccc(C(=O)OC)o2)n1N	-5%	-14%	.	1%	29%	10%
Cc1ccccc1-c1nn(-c2ccc(F)cc2F)cc1CNCCCN(C)C	3.2µM*	-21%	-10%	0%	?	2.6µM*
COc1cc2c(cc1OC)C(COc1ccccc1OC)N(C(=O)C(C)(C)C)CC2 (configuration not stated)	?	-8%	-22%	3%	-2%	12µM*
